{
  "source": "PubChem BioAssay",
  "note": "Calls of active or inactive are those of the source. The rule behind the calls is not given here.",
  "data": [
    {"biological_target": "Pantothenate synthetase (Mycobacterium tuberculosis (strain ATCC 25618 / H37Rv)) (UniProt P9WIL5)", "sequence (P9WIL5 whole entry, looked up)": "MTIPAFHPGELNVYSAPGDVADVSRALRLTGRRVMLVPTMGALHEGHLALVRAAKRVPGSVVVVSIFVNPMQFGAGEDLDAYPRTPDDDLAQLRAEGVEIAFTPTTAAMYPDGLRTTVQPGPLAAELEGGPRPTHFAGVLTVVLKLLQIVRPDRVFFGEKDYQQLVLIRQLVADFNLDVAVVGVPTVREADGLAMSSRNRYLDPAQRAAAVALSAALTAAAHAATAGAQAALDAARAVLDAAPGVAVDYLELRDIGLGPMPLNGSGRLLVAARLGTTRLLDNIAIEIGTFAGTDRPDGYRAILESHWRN", "assay": "Coupled enzyme confirmation of inhibitors against recombinant Mtb PanC (AID 375);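 note: 0% = full reaction with vehicle and 100% = no enzyme background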", "settings": "coupled enzyme assay; at 10 µM, active compounds read high", "values": [
      {"compound": "Cc1cc(=O)oc2c(CN3CCN(C)CC3)c(O)c(Cl)cc12", "inhibition": "7% (inactive)"},
      {"compound": "O=C(CCC(=O)N1CCN(S(=O)(=O)c2ccccc2)CC1)c1cccs1", "inhibition": "9% (inactive)"},
      {"compound": "COC(=O)c1cc(S(=O)(=O)N2CCC(C)CC2)ccc1F", "inhibition": "6% (inactive)"},
      {"compound": "Cc1c(Cl)cnc(NC(=O)COC(=O)C(NC(=O)c2ccco2)C(C)C)c1Cl", "note": "(stereo not given)", "inhibition": "8% (inactive)"},
      {"compound": "CC1=C(C#N)C(c2ccoc2)C(C(=O)OCc2ccccc2)=C(N)S1", "note": "(stereo not given)", "inhibition": "5% (inactive)"},
      {"compound": "Cc1[nH]nc2c1C1(CCN(C(=O)c3ccccc3)CC1)C(C#N)=C(N)O2", "inhibition": "0% (inactive)"},
      {"compound": "CCn1c(=S)ccc2ccc(OC)cc21", "inhibition": "0% (inactive)"},
      {"compound": "Cc1cccc(NC(=O)CCN2CCN(C/C=C/c3ccccc3)CC2)c1", "inhibition": "0% (inactive)"},
      {"compound": "O=C(O)c1cccnc1Nc1cccc(C(F)(F)F)c1", "inhibition": "0% (inactive)"},
      {"compound": "COc1ccccc1C(=O)NC(C)C(c1cccs1)N1CCN(C)CC1", "note": "(stereo not given)", "inhibition": "3% (inactive)"},
      {"compound": "Cc1cc(C)nc(SCCS(=O)Cc2ccc(Cl)cc2)n1", "note": "(stereo not given)", "inhibition": "0% (inactive)"},
      {"compound": "CCCn1c(C)cc(C(=O)COc2ncnc3sccc23)c1C", "inhibition": "4% (inactive)"},
      {"compound": "CCOC(=O)Cc1nnc(NC(=O)c2ncn[nH]2)s1", "inhibition": "0% (inactive)"},
      {"compound": "CCOc1ccc(-n2cc(C(=O)Nc3cccc(C)n3)c3cc(OC)c(OC)cc3c2=O)cc1", "inhibition": "1% (inactive)"},
      {"compound": "Cc1cccc(-n2nnc(C(=O)NCc3ccccc3)c2N)c1", "inhibition": "0% (inactive)"},
      {"compound": "O=C(Nc1ccc(O)cc1)C1CCCN1S(=O)(=O)c1ccc(F)cc1", "note": "(stereo not given)", "inhibition": "0% (inactive)"},
      {"compound": "O=C(CCNS(=O)(=O)c1cccc2nsnc12)NCc1cccs1", "inhibition": "1% (inactive)"},
      {"compound": "O=C(O)COc1ccc(S(=O)(=O)NCCc2ccccc2)cc1", "inhibition": "6% (inactive)"},
      {"compound": "O=C1CC2CS(=O)(=O)CC2N1c1ccc(Oc2ccccc2)cc1", "note": "(stereo not given)", "inhibition": "0% (inactive)"},
      {"compound": "COCCn1c(=O)[nH]c2cc(C(=O)N3CCN(Cc4ccc5c(c4)OCO5)CC3)ccc2c1=O", "inhibition": "0% (inactive)"},
      {"compound": "O=C(NCc1ccc2c(c1)OCO2)c1cccc2c1C(=O)N(C1CCCCC1)C2", "inhibition": "5% (inactive)"},
      {"compound": "Cn1c(C(=O)Nc2ccc3c(c2)OCO3)cc2c(=O)n(C)c3ccccc3c21", "inhibition": "0% (inactive)"},
      {"compound": "CCN(CCCNS(=O)(=O)c1ccc2c(c1)oc(=O)n2C)c1cccc(C)c1", "inhibition": "0% (inactive)"},
      {"compound": "CC(C)c1ccc(NC(=O)C2CC(=O)N(C(C)C)C2)cc1", "note": "(stereo not given)", "inhibition": "5% (inactive)"},
      {"compound": "O=C1N=C(N2CCOCC2)CS1", "inhibition": "0% (inactive)"},
      {"compound": "O=C(NCCCN1CCOCC1)c1ccc(CS(=O)(=O)c2c(Cl)cccc2Cl)o1", "inhibition": "0% (inactive)"},
      {"compound": "C/C(=N\\O)C(=O)NCCCNCCCN(C)C", "inhibition": "2% (inactive)"},
      {"compound": "CN1CCN(CC#CCC(O)(c2ccccc2)C2CCCC2)CC1", "note": "(stereo not given)", "inhibition": "0% (inactive)"},
      {"compound": "COc1ccc(CNc2nc3nc(C)cc(C)n3n2)cc1OC", "inhibition": "1% (inactive)"},
      {"compound": "Cc1oc(C(=O)O)cc1CSCc1cc(C(=O)O)c(C)o1", "inhibition": "2% (inactive)"},
      {"compound": "Cc1csc2ncc(C(=O)N3CCc4ccccc43)c(=O)n12", "inhibition": "6% (inactive)"},
      {"compound": "COC(=O)c1ccccc1NC(=O)CSc1nc2c(c(=O)n(C)c(=O)n2C)n1C", "inhibition": "3% (inactive)"},
      {"compound": "CCOC(=O)N1CCC(NC(=O)c2cnn3ccccc23)CC1", "inhibition": "0% (inactive)"},
      {"compound": "CC(C)C(=O)Nc1nnc(CCc2nnc(NC(=O)C(C)C)s2)s1", "inhibition": "2% (inactive)"},
      {"compound": "CCOC(=O)CN(C(=O)c1ccccc1)c1ccccc1C", "inhibition": "0% (inactive)"},
      {"compound": "CCCOc1cccc(C(=O)N(Cc2ccco2)C2CCS(=O)(=O)C2)c1", "note": "(stereo not given)", "inhibition": "0% (inactive)"},
      {"compound": "CC1(C)CC(=O)c2cnc(NC(=O)CSc3nc4ccccc4o3)nc2C1", "inhibition": "0% (inactive)"},
      {"compound": "COc1ccc(-c2nc(C)sc2CC(=O)O)cc1", "inhibition": "4% (inactive)"},
      {"compound": "Cc1cc(NC(=O)COc2cccc(C)c2C)no1", "inhibition": "0% (inactive)"},
      {"compound": "CCCCC[C@H](O)/C=C/[C@@H]1[C@@H](CCCCCCC(=O)O)[C@@H](O)C[C@H]1O", "inhibition": "0% (inactive)"}
    ]}
  ]
}
